The panel holds about 83,000 compounds, 20% with a hit somewhere; the sample as a whole holds those more often.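 Single-dose data. Exposure time 48 hours. Values below 10 considered active.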 A number with no mark means an inactive call. Active and inactive are the calls of the source.
Assays:
Experiment in all cases: NCI-60 one-dose screen, 48 h (100 = growth as untreated, 0 = no growth, -100 = all killed)
Conditions in all cases: 10 µM unless noted
DU-145 prostate = test system: DU-145 prostate
K-562 leukemia = test system: K-562 leukemia
MALME-3M melanoma = test system: MALME-3M melanoma
MDA-MB-231 breast = test system: MDA-MB-231 breast
RXF 393 renal = test system: RXF 393 renal
SF-268 CNS = test system: SF-268 CNS
SF-295 CNS = test system: SF-295 CNS
SF-539 CNS = test system: SF-539 CNS
UACC-257 melanoma = test system: UACC-257 melanoma
M14 melanoma = test system: M14 melanoma
HCT-15 colon = test system: HCT-15 colon
HT29 colon = test system: HT29 colon
SNB-19 CNS = test system: SNB-19 CNS
U251 CNS = test system: U251 CNS
PC-3 prostate = test system: PC-3 prostate
SK-MEL-5 melanoma = test system: SK-MEL-5 melanoma
UACC-62 melanoma = test system: UACC-62 melanoma
LOX IMVI melanoma = test system: LOX IMVI melanoma
SK-MEL-28 melanoma = test system: SK-MEL-28 melanoma
SNB-75 CNS = test system: SNB-75 CNS

`CCC(C)(C)c1ccc(OCCCCCCN2CCN(c3ccc(C)c(Cl)c3)CC2)cc1` was tested, and the growth (DU-145 prostate) was 86%, the growth (K-562 leukemia) was 78.4% and the growth (MALME-3M melanoma) was 86.7%. The growth (MDA-MB-231 breast) was 115%, the growth (RXF 393 renal) was 95.6% and the growth (SF-268 CNS) was 82.5%. The growth (SF-295 CNS) was 85.7%, the growth (SF-539 CNS) was 98.6% and the growth (UACC-257 melanoma) was 110%. It also gave a growth (M14 melanoma) of 93.7%, a growth (HCT-15 colon) of 64.8% and a growth (HT29 colon) of 82.8%. The growth (SNB-19 CNS) was 103%, the growth (U251 CNS) was 104% and the growth (PC-3 prostate) was 78.1%. For the same molecule, the growth (SK-MEL-5 melanoma) was 78.1%, the growth (UACC-62 melanoma) was 79.2% and the growth (LOX IMVI melanoma) was 81.8%. The growth (SK-MEL-28 melanoma) was 96.5%.

For `CCOC(=O)c1c(C)oc2ncnc(Nc3ccc(NC(=O)Nc4ccc(CC)cc4)cc3)c12`, the growth (DU-145 prostate) was 103%, the growth (K-562 leukemia) was 98% and the growth (MALME-3M melanoma) was 101%. It also gave a growth (MDA-MB-231 breast) of 94.7%, a growth (RXF 393 renal) of 98.3% and a growth (SF-268 CNS) of 103%. It also gave a growth (SF-295 CNS) of 109%, a growth (SF-539 CNS) of 89.4% and a growth (UACC-257 melanoma) of 111%. The growth (M14 melanoma) was 99.9%, the growth (HCT-15 colon) was 105% and the growth (HT29 colon) was 103%. For the same molecule, the growth (SNB-75 CNS) was 80.6%, the growth (SNB-19 CNS) was 98% and the growth (PC-3 prostate) was 90.8%. The growth (SK-MEL-5 melanoma) was 93.8%, the growth (UACC-62 melanoma) was 108% and the growth (LOX IMVI melanoma) was 100%. The growth (SK-MEL-28 melanoma) was 105%.

With `COc1nc(OC)nc(-c2cc(-c3cc(OC)c(OC)c(OC)c3)no2)n1` the growth (DU-145 prostate) was 105%, the growth (K-562 leukemia) was 95.1% and the growth (MALME-3M melanoma) was 110%. For the same molecule, the growth (MDA-MB-231 breast) was 90.5%, the growth (RXF 393 renal) was 94.8% and the growth (SF-268 CNS) was 100%. The growth (SF-295 CNS) was 104%, the growth (SF-539 CNS) was 112% and the growth (UACC-257 melanoma) was 99.6%. For the same molecule, the growth (M14 melanoma) was 111%, the growth (HCT-15 colon) was 103% and the growth (HT29 colon) was 100%. It also gave a growth (SNB-75 CNS) of 97.2%, a growth (SNB-19 CNS) of 96.9% and a growth (PC-3 prostate) of 86.3%. For the same molecule, the growth (SK-MEL-5 melanoma) was 88.2%, the growth (UACC-62 melanoma) was 97.6% and the growth (LOX IMVI melanoma) was 104%. The growth (SK-MEL-28 melanoma) was 115%.

In the case of `Cn1c2c(cc(S(=O)(=O)c3ccccc3)c1=O)CCc1c-2cnn1-c1ccc(Cl)cc1`, the growth (DU-145 prostate) is reported as 8.78% (active), the growth (K-562 leukemia) is reported as 39.8% and the growth (MALME-3M melanoma) is reported as -70.7% (active). The growth (MDA-MB-231 breast) was 31.3%, the growth (RXF 393 renal) was 2.65% (active) and the growth (SF-268 CNS) was 32.9%. For the same molecule, the growth (SF-295 CNS) was -4.18% (active), the growth (SF-539 CNS) was -19% (active) and the growth (UACC-257 melanoma) was 11.7%. It also gave a growth (M14 melanoma) of 64%, a growth (HCT-15 colon) of 39.5% and a growth (HT29 colon) of 16.8%. The growth (SNB-75 CNS) was -54.3% (active), the growth (PC-3 prostate) was 28.8% and the growth (SK-MEL-5 melanoma) was 6.71% (active). The growth (UACC-62 melanoma) was 35.4%, the growth (LOX IMVI melanoma) was 6.82% (active) and the growth (SK-MEL-28 melanoma) was -36.7% (active).

With `O=C1Nc2ccccc2/C1=C/c1cn(CC(O)Cn2cc(/C=C3\C(=O)Nc4ccccc43)c3ccccc32)c2ccccc12` (stereo not given) the growth (DU-145 prostate) was -90.5% (active), the growth (K-562 leukemia) was -16.7% (active) and the growth (MALME-3M melanoma) was -76.1% (active). The growth (MDA-MB-231 breast) was -79.9% (active), the growth (RXF 393 renal) was -90.8% (active) and the growth (SF-268 CNS) was -62% (active). For the same molecule, the growth (SF-295 CNS) was -84.7% (active), the growth (SF-539 CNS) was -77.7% (active) and the growth (UACC-257 melanoma) was -50.9% (active). The growth (M14 melanoma) was -81.4% (active), the growth (HCT-15 colon) was -69.8% (active) and the growth (HT29 colon) was -20.2% (active). For the same molecule, the growth (SNB-75 CNS) was -95.9% (active), the growth (SNB-19 CNS) was -43% (active) and the growth (PC-3 prostate) was -86.3% (active). The growth (SK-MEL-5 melanoma) was -80.2% (active), the growth (UACC-62 melanoma) was -75.2% (active) and the growth (LOX IMVI melanoma) was -84.5% (active). The growth (SK-MEL-28 melanoma) was -85% (active).

With `COc1cc2ncnc(-n3ncc4cc(NC(=O)Nc5ccc(Cl)c(Cl)c5)ccc43)c2cc1OC` the growth (DU-145 prostate) was 1.5% (active), the growth (K-562 leukemia) was 10.7% and the growth (MALME-3M melanoma) was -44.3% (active). For the same molecule, the growth (MDA-MB-231 breast) was -74.3% (active), the growth (RXF 393 renal) was -86.7% (active) and the growth (SF-268 CNS) was -34.8% (active). The growth (SF-295 CNS) was -66.8% (active), the growth (SF-539 CNS) was -70.6% (active) and the growth (UACC-257 melanoma) was -10.3% (active). The growth (M14 melanoma) was -41% (active), the growth (HCT-15 colon) was -35.7% (active) and the growth (HT29 colon) was -16.7% (active). The growth (SNB-75 CNS) was -57.7% (active), the growth (SNB-19 CNS) was 10.4% and the growth (PC-3 prostate) was -57.1% (active). For the same molecule, the growth (SK-MEL-5 melanoma) was -82.8% (active), the growth (UACC-62 melanoma) was -68.5% (active) and the growth (LOX IMVI melanoma) was -77.7% (active). The growth (SK-MEL-28 melanoma) was -70.9% (active).

In the case of `CCc1c(C)c2ccc(OCC(=O)N=Nc3c(O)[nH]c4ccccc34)c(C)c2oc1=O`, the growth (DU-145 prostate) is reported as 7.92% (active), the growth (K-562 leukemia) is reported as 4.73% (active) and the growth (MALME-3M melanoma) is reported as 42.5%. For the same molecule, the growth (MDA-MB-231 breast) was 0.841% (active), the growth (RXF 393 renal) was 35.7% and the growth (SF-268 CNS) was 18.4%. For the same molecule, the growth (SF-295 CNS) was -9.71% (active), the growth (SF-539 CNS) was 85% and the growth (UACC-257 melanoma) was 28.2%. The growth (M14 melanoma) was 3.57% (active), the growth (HCT-15 colon) was -15% (active) and the growth (HT29 colon) was -38.6% (active). The growth (SNB-19 CNS) was 19.2%, the growth (U251 CNS) was -70.8% (active) and the growth (PC-3 prostate) was -9.58% (active). For the same molecule, the growth (SK-MEL-5 melanoma) was 34.2%, the growth (UACC-62 melanoma) was 22.8% and the growth (LOX IMVI melanoma) was -37.8% (active). The growth (SK-MEL-28 melanoma) was 64.8%.

In the case of `CN(C)CCOC(=O)C(C)(C)C`, the growth (DU-145 prostate) is reported as 122%, the growth (K-562 leukemia) is reported as 101% and the growth (MALME-3M melanoma) is reported as 105%. For the same molecule, the growth (MDA-MB-231 breast) was 93.9%, the growth (RXF 393 renal) was 102% and the growth (SF-268 CNS) was 121%. It also gave a growth (SF-295 CNS) of 108%, a growth (SF-539 CNS) of 109% and a growth (UACC-257 melanoma) of 92.5%. For the same molecule, the growth (M14 melanoma) was 98.3%, the growth (HCT-15 colon) was 101% and the growth (HT29 colon) was 99.7%. For the same molecule, the growth (SNB-75 CNS) was 100%, the growth (SNB-19 CNS) was 99.4% and the growth (PC-3 prostate) was 93.6%. For the same molecule, the growth (SK-MEL-5 melanoma) was 105%, the growth (UACC-62 melanoma) was 93.3% and the growth (LOX IMVI melanoma) was 105%. The growth (SK-MEL-28 melanoma) was 26%.

`COc1cccc2c1n([O-])c1cccc(OC)c1[n+]2=O` was tested, and the growth (DU-145 prostate) was 60.9%, the growth (K-562 leukemia) was 37.6% and the growth (MALME-3M melanoma) was 89.2%. For the same molecule, the growth (MDA-MB-231 breast) was 95.7%, the growth (RXF 393 renal) was -35.3% (active) and the growth (SF-268 CNS) was 62%. The growth (SF-295 CNS) was 120%, the growth (SF-539 CNS) was 68.4% and the growth (UACC-257 melanoma) was 71%. For the same molecule, the growth (M14 melanoma) was 96%, the growth (HCT-15 colon) was 87.6% and the growth (HT29 colon) was 73.5%. The growth (SNB-19 CNS) was 80.4%, the growth (U251 CNS) was 80% and the growth (PC-3 prostate) was 57.8%. The growth (SK-MEL-5 melanoma) was 72.6%, the growth (UACC-62 melanoma) was 84.5% and the growth (LOX IMVI melanoma) was 64.8%. The growth (SK-MEL-28 melanoma) was 72.1%.

— PubChem BioAssay (NCI)
